NPC1 promoter act: qHTS Assay for NPC1 Promoter Activators | Huh7 NPC1 promoter luciferase reporter, 24 h | Potency, µM (titrated, usually from 9.22 µM), without a hit: top-dose activation, usual class: activators | actives 2.4% (n = 320,000) | AID 485313, 2010; also: % of control where 0% means no effect; nearly all actives have a fitted effect of over 60% in size
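Compounds in DMSO were transferred onto Huh7 NPC1-luciferase reporter cells pre-incubated 2 h; after 24 h at 37 °C, Amplite reagent was dispensed and luminescence recorded 10 min later.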
FLuc counter: qHTS profiling assay for firefly luciferase inhibitor/activator using purifed enzyme and Km concentrations of substrates (counterscreen for miR-21 project); Luciferin 4-monooxygenase (Photinus pyralis), P08659; purified FLuc, Km substrates, luminescence inhibition; Potency, µM (highest dose often 57.5 µM), for the others: at the top dose activity change, negative = inhibition, most hits filed as inhibitors; actives 6.9% (n = 360,000);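 also: plate controls were vehicle for no effect and reference inhibitor for full effect; nearly all actives have a fitted effect of over 55% in size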
Target sequence (P08659 whole entry, looked up): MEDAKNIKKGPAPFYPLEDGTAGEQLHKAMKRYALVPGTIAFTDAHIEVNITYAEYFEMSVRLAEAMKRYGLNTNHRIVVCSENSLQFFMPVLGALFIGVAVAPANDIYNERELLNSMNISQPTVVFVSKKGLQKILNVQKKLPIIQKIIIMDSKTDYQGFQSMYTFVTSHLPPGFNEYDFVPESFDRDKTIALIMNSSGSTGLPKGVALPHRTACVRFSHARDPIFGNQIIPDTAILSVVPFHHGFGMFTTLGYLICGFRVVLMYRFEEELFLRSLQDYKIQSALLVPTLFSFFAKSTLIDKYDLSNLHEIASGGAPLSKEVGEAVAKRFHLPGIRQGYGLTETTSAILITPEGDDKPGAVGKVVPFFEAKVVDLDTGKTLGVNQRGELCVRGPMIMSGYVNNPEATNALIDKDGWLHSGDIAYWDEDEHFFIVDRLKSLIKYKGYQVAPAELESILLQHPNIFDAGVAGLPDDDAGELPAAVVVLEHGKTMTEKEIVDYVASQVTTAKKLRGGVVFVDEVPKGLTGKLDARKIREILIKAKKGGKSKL
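Purified P. pyralis luciferase, 10 nM final, with Km-level 10 uM D-luciferin and 10 uM ATP in 50 mM Tris acetate pH 7.5, 10 mM Mg acetate, 0.01% Tween-20, 0.05% BSA; 6-point qHTS titration about 60 µM downward; luminescence read.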
Rab9 prom act: qHTS Assay for Rab9 Promoter Activators. Huh7 Rab9 promoter-luciferase reporter, luminescence, 24 h. Potency, µM (doses to about 9.22 µM), without a hit: top-dose activation, negative = inhibition, hits mostly activators. actives 2.8% (n = 320,000); also: % of control where 0% means no effect; nearly all actives have a fitted effect of over 60% in size
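Promoter activation is measured as luciferase luminescence in Huh7 cells stably transfected with a Rab9 promoter–luciferase construct, following 24 h compound exposure at 37 °C and 10 min reagent incubation at ambient temperature.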
ELG1 DNA repair: qHTS screen for small molecules that inhibit ELG1-dependent DNA repair in human embryonic kidney (HEK293T) cells expressing luciferase-tagged ELG1; HEK293T ELG1-luciferase reporter, luminescence, 16 h; DNA damage induced by 5-fluorouridine; Potency, µM (top dose mostly 46.1 µM), without a hit: at the top dose activity change, negative = inhibition, actives largely listed as inhibitors; actives 2.3% (n = 330,000); AID 504467, 2011; also: % is scaled to controls: 0 for no effect and ±100 for the full control effect; nearly all actives have a fitted effect of over 55% in size
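DMSO vehicle served as the neutral condition. Each well held 2,000 cells given 5-fluorouridine plus compound; after 16 hr at 37 °C/5% CO2, ONE-Glo was added and luciferase measured 30 min later.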
ELG1 genotoxic: qHTS screen for small molecules that induce genotoxicity in human embryonic kidney (HEK293T) cells expressing luciferase-tagged ELG1; HEK293T ELG1-luciferase reporter, luminescence, 16 h; Potency, µM (top dose mostly 46 µM), for the others: at the top dose activity change, positive = activation, hits mostly activators; actives 1.3% (n = 330,000); AID 504466, 2011; also: % of control where 0% means no effect; nearly all actives have a fitted effect of over 60% in size
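16 hr compound incubation (37 °C, 5% CO2) of HEK293T cells carrying luciferase-tagged ELG1; luciferase then measured by ONE-Glo luminescence after 30 min at RT.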
SMN2 splice up: qHTS Assay for Enhancers of SMN2 Splice Variant Expression | Potency, µM (highest dose often 46.1 µM), without a hit: top-dose activity change, positive = activation, most hits filed as activators | AID 1458, 2008 | actives 2.8% (n = 210,000) | HEK293 SMN2-luciferase splicing reporter, luminescence, 30-36 h; also: % of control where 0% means no effect; nearly all actives have a fitted effect of over 55% in size
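HEK293 cells carry an SMN2 minigene-luciferase reporter in which exon 7 inclusion puts luciferase in frame. Cells were seeded at 2000 cells/well, attached for 10-12 hours, then exposed to compounds for 30-36 hours at 37C before ONE-Glo luminescence.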
Active calls of the source: *; ? = inconclusive; . = no result given. Hits are enriched below; roughly 9.2% of the tested compounds scored in any of these assays. Calls follow the shape of the dose curve; as a rule, active = well fitted curve in the direction sought with a large enough effect; inconclusive = small, poorly fitted or top-dose-only effect, or another doubt; inactive = no such curve, though single readings can be large; an effect the other way counts as inactive or inconclusive. Potency is read from the fitted curve at half-maximal effect.

SMILES	NPC1 promoter act	FLuc counter	Rab9 prom act	ELG1 DNA repair	ELG1 genotoxic	SMN2 splice up
O=C(NC(=S)Nc1ccc2nc[nH]c2c1)c1ccccc1	2.82µM*	?	3.98µM*	?	?	.
CC(=O)N(C)c1ccc(OCC(O)Cn2c3ccc(Cl)cc3c3cc(Cl)ccc32)cc1 (stereo not given)	-3.5%	1.8%	-8.2%	18.4µM*	-23.5%	-128.4%
O=C(O)c1ccc(-c2ccc(/C=C3\NC(=O)N(Cc4ccc(Cl)cc4)C3=O)o2)cc1Cl	-5.6%	?	-2.4%	3.8%	1.8%	9.0%
Cc1oc(-c2ccc(-c3ccccc3)cc2)nc1CN(C)C1CCOC1 (stereo not given)	?	9.53µM*	?	?	?	.
COc1ccc(/C=C/C(=O)c2ccc3c(c2)OCCO3)cc1[N+](=O)[O-]	1.6%	6.75µM*	-5.3%	?	0.2%	0.9%
COc1cc(C(=O)N2CCN(C(=O)c3cc(-c4ccc(Br)cc4)n[nH]3)CC2)cc(OC)c1OC	0.8%	10.7µM*	2.2%	-9.7%	1.5%	.
Nc1ccc(N=Nc2ccccc2)c(N)c1	.	.	.	.	.	28.2µM*
COc1ccc2cc3c(N)c(C(=O)NCc4ccco4)sc3nc2c1	?	6.01µM*	2µM*	?	14.9%	12.6µM*
O=C(c1cc(-c2ccc(Cl)c(Cl)c2)on1)N1CCN(c2ccccc2)CC1	-6.3%	?	0.7%	?	8.3%	-1.8%
CCOC(=O)c1nn(-c2ccc(C)c(C)c2)cc1O	?	4.26µM*	15.4%	?	6.51µM*	0.4%
c1ccc(CSc2nnc(Cc3ccccn3)o2)cc1	?	?	?	?	2.3%	-0.8%
CCOC(=O)c1ccc(N/C=C\C(=O)c2cccc(OC)c2)cc1	?	3.01µM*	?	?	15.8%	?
CCN(CC)S(=O)(=O)c1cccc(C(=O)Nc2ccc3c(c2)OCO3)c1	?	15.1µM*	?	?	5.8%	?
CCOc1ccc(NC(=S)c2ccc3ccccc3n2)cc1	3.55µM*	?	?	?	15.2%	.
O=C(NC1CC(=O)c2sccc21)c1ccc(Cl)cc1Cl (stereo not given)	?	16.9µM*	2.82µM*	?	?	5.01µM*
COCCNC(=S)Nc1ccc(Cl)c(Cl)c1	1.6%	-2.1%	-0.8%	-2.8%	-2.4%	?
CN1N=C(C(C)(C)C)CSC1=Nc1ccccc1	0.1%	-16.7%	0.2%	5.8%	-1.7%	.
CC(Sc1nncs1)C(=O)NCC(=O)Nc1ccc(F)c(F)c1F (stereo not given)	0.0%	-0.5%	-1.5%	3.5%	-0.1%	22.9%
COC(=O)c1ccc(COC(=O)C2CCN(S(=O)(=O)c3ccccc3C(=O)OC)CC2)cc1	.	.	.	10.1%	-1.5%	.
COc1ccc(-c2c(C)nc3c(-c4ccsc4)cnn3c2N)cc1	0.316µM*	0.601µM*	0.251µM*	?	1.83µM*	.
CC(C)n1c(SC2C(=O)CC(C)(C)CC2=O)nc2c1c(=O)n(C)c(=O)n2C	-3.7%	0.2%	5.3%	2.2%	9.8%	11.2µM*
COc1ccc(N2CCN(c3ncccc3C#N)CC2)cc1	-4.2%	-0.6%	2.1%	2.3%	-0.5%	-10.1%
N#CC1=C(N)NC(SCC(=O)c2ccc(Br)cc2)=C(C#N)C12CCCCC2	-2.2%	-0.2%	-12.9%	?	-10.0%	-27.6%

Compound activity (PubChem BioAssay)
